Laboratory results: PubChem BioAssay (NCATS)
Records with an inconclusive call do not appear. Activity calls are given as the source filed them. Unless noted, the call rests on the fitted dose curve; in most records, active means well fitted cell-killing curve with a large enough effect; inconclusive means small, poorly fitted or top-dose-only effect, or effect the other way; inactive means no such curve, though single readings can be large or run the other way.

Columns and labels:
[1] = Quantitative High-Throughput drug screen in 47 multiple myeloma cell lines against the NCATS MIPE library collection: VP6_DJ cell viability assay (AID 1919867); further: nearly all actives have a fitted effect of over 40% in size; further: potency means the concentration at half of the fitted maximal effect
Summary of the method: (§1)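 MIPE 4.0 approved/investigational drugs; 500 cells/well; 48 h 37 °C humidified 5% CO2; CTG luminescence readout; DMSO = 100%, media = 0% viability.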

[2] = Quantitative High-Throughput drug screen in 47 multiple myeloma cell lines against the NCATS MIPE library collection: RPMI8226_ATCC cell viability assay (AID 1919871); further: nearly all actives have a fitted effect of over 30% in size; further: potency means the concentration at half of the fitted maximal effect
Summary of the method: as §1

[3] = Quantitative High-Throughput drug screen in 47 multiple myeloma cell lines against the NCATS MIPE library collection: OPM2_DSMZ cell viability assay (AID 1919872); further: nearly all actives have a fitted effect of over 30% in size; further: potency means the concentration at half of the fitted maximal effect
Summary of the method: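 Approved and investigational drugs from MIPE 4.0 were added by pin tool to 500 cells per well. After 48 hours at 37C, ATP-based CellTiter-Glo luminescence indicated remaining viability.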

[4] = Quantitative High-Throughput drug screen in 47 multiple myeloma cell lines against the NCATS MIPE library collection: KMS28BM_JCRB cell viability assay (AID 1919874); further: nearly all actives have a fitted effect of over 35% in size; further: potency means the concentration at half of the fitted maximal effect
Summary of the method: as §1

[5] = qHTS drug screen for cell cycle checkpoint inhibitors in PARPi-resistant BRCA-mutant ovarian cancer cell lines. (AID 1963452; calls by dose curve); conditions: PEO1/OlaR viability, CellTiter-Glo luminescence, 96 h, stronger effect = lower value
Summary of the method: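 PEO1, PEO4 and PEO1/OlaR ovarian cancer cells, 600 per well, exposed 96 h at 37C to a dilution series. Viability read by CellTiter-Glo luminescence, normalized to DMSO and empty wells; activity summarized as Z-AUC.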

[6] = Quantitative High-Throughput drug screen in 47 multiple myeloma cell lines against the NCATS MIPE library collection: PCM6_Riken cell viability assay (AID 1919870); further: nearly all actives have a fitted effect of over 30% in size; further: potency means the concentration at half of the fitted maximal effect
Summary of the method: as §1

[7] = Quantitative High-Throughput drug screen in 47 multiple myeloma cell lines against the NCATS MIPE library collection: KMS11_JCRBsus cell viability assay (AID 1919873); further: nearly all actives have a fitted effect of over 50% in size; further: potency means the concentration at half of the fitted maximal effect
Summary of the method: as §1

[8] = Quantitative High-Throughput drug screen in 47 multiple myeloma cell lines against the NCATS MIPE library collection: UTMC2_PLB cell viability assay (AID 1919868); further: nearly all actives have a fitted effect of over 55% in size; further: potency means the concentration at half of the fitted maximal effect
Summary of the method: as §1

[9] = Quantitative High-Throughput drug screen in 47 multiple myeloma cell lines against the NCATS MIPE library collection: PE2_PLB cell viability assay (AID 1919869); further: nearly all actives have a fitted effect of over 35% in size; further: potency means the concentration at half of the fitted maximal effect
Summary of the method: as §1

[10] = measured here: PEO1 parental Z-AUC

| Compound | Potency [1] | Potency [2] | Potency [3] | Potency [4] | Z-AUC [5] | Z-AUC [5, 10] | Z-AUC ([5]; measured here: PEO4 Z-AUC) | Potency [6] | Potency [7] | Potency [8] | Potency [9] |
| --- | --- | --- | --- | --- | --- | --- | --- | --- | --- | --- | --- |
| CC1COc2c(N3CCN(C)CC3)c(F)cc3c(=O)c(C(=O)O)cn1c23 (stereo not given) | inactive | inactive | inactive | inactive | -0.369 (inactive) | 0.841 | -0.196 |  |  |  |  |
| C[C@@H]1CC(=O)NN=C1c1ccc(NN=C(C#N)C#N)cc1 | 18.7 µM (active) | 20.9 µM (active) |  | 23.5 µM (active) | 0.769 (inactive) | 0.69 | 0.452 | 18.7 µM (active) | 16.6 µM (active) |  |  |
| CC(C)NCC(O)COc1ccc(CCOCC2CC2)cc1 (stereo not given) |  | inactive | inactive | inactive | 1.3 (inactive) | 0.99 | 1.01 | inactive |  | inactive |  |
| COc1cc2nc(N(C)CCCNC(=O)C3CCCO3)nc(N)c2cc1OC (stereo not given) | inactive |  |  |  |  |  |  | inactive |  |  |  |
| C[C@](N)(Cc1ccc(O)c(O)c1)C(=O)O |  |  | 7.43 µM (active) | inactive | 0.359 (inactive) | 1.39 | 1.22 | inactive | 7.43 µM (active) | inactive |  |
| CS(=O)(=O)Nc1ccc([N+](=O)[O-])cc1Oc1ccccc1 | inactive | 16.6 µM (active) |  | inactive | 1.34 (inactive) | 1.22 | 1.35 | inactive |  |  |  |
| NCCc1cnc[nH]1 |  |  |  | inactive | 0.48 (inactive) | 0.383 | 0.867 | inactive | inactive | inactive |  |
| CC(C)(Oc1ccc(C2CC2(Cl)Cl)cc1)C(=O)O (stereo not given) |  | inactive | inactive | inactive | -0.348 (inactive) | -0.606 | -0.292 |  | inactive | inactive | inactive |
| Cc1cn([C@H]2C=C[C@@H](CO)O2)c(=O)[nH]c1=O | inactive | inactive | inactive |  |  |  |  |  |  |  |  |
| N[C@@H](Cc1c[nH]c2ccc(O)cc12)C(=O)O | 16.6 µM (active) | 1.05 µM (active) | inactive | inactive | -0.189 (inactive) | -0.312 | -0.162 |  | inactive |  |  |
| Clc1ccccc1C(c1ccccc1)(c1ccccc1)n1ccnc1 | 14.8 µM (active) | 14.8 µM (active) |  |  | -0.839 (inactive) | -1.06 | -0.849 |  |  |  |  |
| O=C1N(c2ccccc2)c2ccccc2C1(Cc1ccncc1)Cc1ccncc1 | 20.9 µM (active) | inactive | inactive |  | -0.0273 (inactive) | 0.843 | 0.797 |  | inactive |  |  |
| CC12CC3CC(C)(C1)CC(N)(C3)C2 | 18.7 µM (active) |  | inactive | 2.64 µM (active) | 1.05 (inactive) | 0.978 | 0.935 | 20.9 µM (active) |  |  |  |
| O=C(c1ccc(OCCN2CCCCC2)cc1)c1c(-c2ccc(O)cc2)sc2cc(O)ccc12 | 16.6 µM (active) | 14.8 µM (active) |  | 23.5 µM (active) | 0.6 (inactive) | 0.409 | 0.0416 | 18.7 µM (active) | 16.6 µM (active) |  |  |
| CN(C)C(=N)N=C(N)N | inactive | inactive | inactive | inactive |  |  |  |  | inactive |  |  |
| Cn1ccc2cc3c(cc21)CCN3C(=O)Nc1cccnc1 | 14.8 µM (active) | inactive |  |  | 0.66 (inactive) | 0.473 | 0.355 | 23.5 µM (active) |  |  |  |
| COc1ccc(C2CNC(=O)C2)cc1OC1CCCC1 (stereo not given) | 14.8 µM (active) | inactive | inactive | inactive | -0.000894 (inactive) | 0.813 | 0.981 |  | inactive |  |  |
| CC[N+](CC)(CC)CCOc1cccc(OCC[N+](CC)(CC)CC)c1OCC[N+](CC)(CC)CC |  | inactive | 0.118 µM (active) |  | 0.722 (inactive) | 0.846 | 0.666 | inactive |  | inactive |  |
| COc1ccccc1N1CCN(CC(O)COc2cccc3ccccc23)CC1 (stereo not given) | inactive | 26.4 µM (active) |  | 13.2 µM (active) | -0.153 (inactive) | 0.273 | 0.504 |  |  |  |  |
| NCCCCCC(=O)O |  | inactive | inactive | inactive | 1.55 (inactive) | 1.11 | 1.26 | inactive | inactive | inactive |  |
| O=C(C1CCCCC1)N1CC(=O)N2CCc3ccccc3C2C1 (stereo not given) | inactive |  | inactive | inactive | 1.17 (inactive) | 0.752 | 1.07 |  | inactive |  |  |
| CCCCc1oc2ccccc2c1C(=O)c1cc(I)c(OCCN(CC)CC)c(I)c1 | 14.8 µM (active) | 18.7 µM (active) |  | 20.9 µM (active) | -0.673 (inactive) | -0.649 | -0.00161 | 20.9 µM (active) |  |  |  |
| O=C(c1ccc(F)cc1)C1CCN(CCn2c(=O)[nH]c3ccccc3c2=O)CC1 |  | 5.26 µM (active) | inactive |  |  |  |  |  |  | inactive |  |
| Cn1cnc2c1c(=O)[nH]c(=O)n2C |  | 20.9 µM (active) | 20.9 µM (active) | 14.8 µM (active) | -0.393 (inactive) | -0.653 | -0.709 | 16.6 µM (active) | 9.35 µM (active) | 14.8 µM (active) | 9.35 µM (active) |
| CC(C)Cc1ccc(C(C)C(=O)O)cc1 (stereo not given) |  | inactive | inactive |  | 1.42 (inactive) | 1.49 | 1.2 |  | inactive | inactive | inactive |
